Results taken from PubChem BioAssay AID504406 (Broad Institute, 2011).
About 190 (0.059%) of roughly 320,000 compounds were called active. What follows is part of a selection rich in actives, with near analogues and random picks from the rest. Values without a mark were called inactive. No stated cut-off is given here; in the data, active means inhibition above about 10% (passing the limit was not always enough); inconclusive means no clear call, values can overlap the other calls.

Target: UDP-galactopyranose mutase (Mycobacterium tuberculosis (strain ATCC 25618 / H37Rv)) (UniProt P9WIQ1)
Sequence (P9WIQ1 whole entry, looked up): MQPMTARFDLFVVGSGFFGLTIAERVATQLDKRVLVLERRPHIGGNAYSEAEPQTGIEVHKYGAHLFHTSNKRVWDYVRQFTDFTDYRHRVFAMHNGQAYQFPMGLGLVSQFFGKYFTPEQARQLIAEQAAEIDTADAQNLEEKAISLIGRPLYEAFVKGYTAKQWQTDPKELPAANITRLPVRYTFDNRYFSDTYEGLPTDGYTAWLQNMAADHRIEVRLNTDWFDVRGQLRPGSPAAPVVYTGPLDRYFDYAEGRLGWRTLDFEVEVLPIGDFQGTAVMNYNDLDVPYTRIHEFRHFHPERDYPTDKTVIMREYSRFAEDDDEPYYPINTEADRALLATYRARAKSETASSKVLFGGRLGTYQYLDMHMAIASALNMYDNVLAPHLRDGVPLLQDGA
Experiment: blockers of Mtb UDP-galactopyranose mutase – biochemical, fluorescence polarization, single point, primary screen (AID 504406)
Conditions: purified UGM, fluorescence polarization probe displacement; at 10 µM; active compounds read high

| Compound | inhibition |
| --- | --- |
| O=c1c2cc(-c3ccccc3)sc2nc2n1N=C(c1cccs1)CS2 | 0.0849% |
| O=C(NCc1ccco1)C1CCCN1S(=O)(=O)c1ccccc1C(F)(F)F (stereo unspecified) | 5.45% |
| NS(=O)(=O)c1ccc(NC(=O)COC(=O)C2(c3ccc(F)cc3)CCCC2)cc1 | -2.39% |
| CC(C)(C)C1CCC(C(=O)NCC(c2cccs2)N2CCOCC2)CC1 (stereo unspecified) | 0.328% |
| Cn1c(=O)cc(OCC(=O)N2CCN(c3ccccc3F)CC2)c2ccccc21 | 0.591% |
| Cc1cc(C)n(CCC(=O)N2CCN(S(=O)(=O)c3ccc(C)c(C)c3)CC2)n1 | -2.44% |
| O=C(CN1C(=O)c2ccc([N+](=O)[O-])cc2C1=O)Nc1nnc(C2CC2)s1 | 0.737% |
| O=C1NC(=O)C(c2ccc(Cl)cc2)N1 (stereo unspecified) | 0.455% |
| CCN(CC)CCn1cnc2c1c(=O)n(CCOC(=O)c1cc(OC)c(OC)c(OC)c1)c(=O)n2C | 0.786% |
| O=C(CN1C(=O)COc2ccc(Cl)cc21)N1CCOCC1 | -2.04% |
| Cn1c(=O)[nH]c(=O)c2c1nc(NCCCn1ccnc1)n2Cc1cccc(Br)c1 | 1.02% |
| COc1ccc(OC)c(C2N(c3ccccn3)C(=O)C3CCCN32)c1 (stereo unspecified) | -1.67% |
| Cc1ccc2c(c1)C1CN(C)CCC1N2S(=O)(=O)c1ccc(Oc2ccc([N+](=O)[O-])cc2)cc1 (stereo unspecified) | 3.72% |
| CCCn1c2ccccc2c2cnn(CC(=O)NCCCN3CCCCC3CC)c(=O)c21 (stereo unspecified) | -1.26% |
| Oc1ccc(-c2onc3ccc(Cl)cc23)cc1 | -1.19% |
| CCN1C(=NCc2ccc(OC)cc2)N[C@@H](CCc2ccccc2)[C@H](C(=O)NCc2ccc(OC)cc2)[C@H]1C | 0.311% |
| Cc1cccc(N(CC(=O)Nc2ccc(-c3nc4ccc(C)cc4s3)cc2)S(C)(=O)=O)c1 | -2.81% |
| Cc1ccc(C(=O)CSc2nc3ccccc3c(=O)n2N)o1 | -2.34% |
| COc1ccc(N2CCN(C(=O)c3cccs3)CC2)cc1 | -0.405% |
| COc1cc(NC(=O)C2=C(C)OCCS2)c(Cl)cc1C(=O)NCCN1CCN(C)CC1 | -0.476% |
| O=C(C[n+]1cc(Br)cc2ccccc21)c1ccc(F)cc1 | -0.457% |
| CCCCn1c(-c2cccc(C)c2)nc2cc3[nH]c(=O)c(C(C)C)nc3cc21 | -1.53% |
| CCOc1cc(C(=O)Nc2ccc(S(=O)(=O)Nc3cnc4ccccc4n3)cc2)cc(OCC)c1OCC | -1.61% |

| Compound | inhibition |
| --- | --- |
| Cc1ccc(S(=O)(=O)N2CCC(C)CC2)cc1C(=O)NCc1ccccn1 | -2.55% |
| O=C(NCc1cccnc1)Nc1cccc(NC(=O)NCc2cccnc2)c1F | -4.12% |
| CCCCN(CC)CCNC(=O)CCNC(=O)Cn1ccc2ccccc2c1=O | 0.375% |
| CCOc1c(Nc2cccc(Cl)c2)c(=O)c1=O | 1.65% |
| O=C(c1ccc(Cl)c(S(=O)(=O)N2CCCCCC2)c1)N1CCN(c2ccc(O)cc2)CC1 | 0.826% |
| C#CCNC(=O)[C@H](Cc1ccc(C(=O)c2ccccc2)cc1)NC(=O)OC(C)(C)C | -0.186% |
| COc1cccc(NC(=O)CN(C)CC(=O)c2c(N)n(Cc3ccccc3)c(=O)n(C)c2=O)c1 | 3.19% |
| COc1ccc([N+](=O)[O-])cc1N(CC(=O)Nc1ccccc1C(=O)N1CCOCC1)S(C)(=O)=O | -1.48% |
| COC(=O)/C=C(\Oc1ccccc1)C1(O)CCCCC1 | -0.0675% |
| O=c1c2ccccc2cnn1Cc1n[nH]c(=S)n1-c1ccccc1F | -0.397% |
| CC(C)(C)c1cc[n+](-c2[nH]c(=O)sc2/C=N/N=C(\[O-])c2ccccc2)cc1 | 0.838% |
| COc1ccc(OC)c(CCNC(=O)CCn2ccc3cc(S(=O)(=O)N4CCCC4)ccc32)c1 | -0.0435% |
| Cc1nnc(Nc2ccccc2F)s1 | -1.25% |
| CSCCC(NS(=O)(=O)c1ccc2c(c1)oc(=O)n2C)C(=O)NCc1ccccc1 (stereo unspecified) | 7.62% |
| COCCn1c(SCc2nc3cc(OC)c(OC)cc3c(=O)[nH]2)nnc1-c1ccncc1 | 0.376% |
| Oc1ccc2ccc3cccc[n+]3c2c1 | 45.7% (active) |
| CCc1ccccc1NC(=S)Nc1cc(OC)c(NC(=O)C(C)C)cc1OC | 0.622% |
| CCc1ccc2c(c1)C1(NN=C(c3ccccc3)S1)C(=O)N2 (stereo unspecified) | 1.69% |
| Cc1[nH]c2ccccc2c1CCN(Cc1cccs1)C(=S)NC(C)(C)C | 1.01% |
| COCCN(C(=O)C(C)C)c1nnc(-c2ccc(C(C)(C)C)cc2)s1 | 2.82% |
| CCOc1ccccc1-n1c(SCC(=O)N2CCCC2)nnc1-c1ccoc1C | 0.65% |
| CCOC(=O)C1(CCOc2ccccc2)CCN(Cc2ccc(C#CCCO)cc2)CC1 | -2.01% |
| COCCNc1nc2nonc2nc1N(C)Cc1ccc(C)cc1 | 0.32% |

| Compound | inhibition |
| --- | --- |
| COc1cccc(NC(=S)N(CCc2c(C)[nH]c3ccccc23)Cc2ccco2)c1 | 5.05% |
| CC1CC(=O)N(CC(=O)Nc2cccc(Cl)c2)c2ccccc2S1(=O)=O (stereo unspecified) | -0.479% |
| CCOC(=O)c1ccc(NC(=S)N2CCN(c3ccccn3)CC2)cc1 | 0.665% |
| CC(=O)Nc1ccc(S(=O)(=O)NC(C)C(=O)OCCOc2ccc(F)cc2)cc1 (stereo unspecified) | -1.41% |
| O=C(c1ccco1)N1CCN(C(=O)C2CCCN(S(=O)(=O)c3cccc4nsnc34)C2)CC1 (stereo unspecified) | 1.18% |
| O=C(CC1CCCCC1)Nc1c2c(nn1-c1ccc(F)cc1)CS(=O)(=O)C2 | -1.58% |
| Cc1ccc(NC(=O)c2ccn(C(=O)Nc3ccccc3)n2)c(C)c1 | 0.808% |
| CCCn1nnnc1NCc1ccc(CC)cc1 | -1.05% |
| CC(C)c1csc(CN2CCC(CO)(Cc3ccccc3)CC2)n1 | 1.24% |
| CCOCCN(C=O)c1cccc(OC)c1 | -2.42% |
| CCOc1ccc(NC(=S)N2CCC(N(C)CC3CCCO3)CC2)cc1 (stereo unspecified) | 1.59% |
| CC(C)C[C@@H](COc1ccccc1)N1CCN(CC(C)C)CCC1=O | 1.36% |
| COc1ccc(-c2onc3ccc(C(C)=O)cc23)cc1 | 12.7% (active) |
| Cn1c(=O)c2c(nc(OCc3cccnc3)n2Cc2ccccc2)n(C)c1=O | 7.96% |
| COc1ccccc1/C=C/C(=O)OCC(=O)NC1CCCCCC1 | -0.893% |
| Clc1ccc(-c2cc(COc3ccccc3)no2)cc1Cl | 2.39% |
| O=C(CCCN1CCc2[nH]c3ccc(F)cc3c2C1)c1ccc(F)cc1 | -0.464% |
| Cc1cc(NC(=O)CCS(=O)(=O)c2ccc(F)cc2)no1 | 1.59% |
| CCSC1(SCC)N=C(N)C2(C#N)C(c3ccccc3)NC(C)=CC12C#N (stereo unspecified) | 0.444% |
| COc1ccc(N(CC(=O)NC2CCCCC2)C(=O)CNC(=O)c2ccco2)c(OC)c1 | 2.4% |
| O=C1CCC(Cc2ccccc2)N1 (stereo unspecified) | 1.36% |
| COC(=O)c1c(NC(=O)COc2ccc(Cl)cc2Cl)sc2c1CC(C)(C)NC2(C)C | -3.8% |
| CC(CNC(=O)Cn1cnc2c(OCc3ccccc3)ncnc21)c1ccccc1 (stereo unspecified) | -1.84% |

| Compound | inhibition |
| --- | --- |
| CCOC(=O)N1CCC(Nc2c(NCCCN3CCN(CC)CC3)c(=O)c2=O)CC1 | -1.72% |
| O=C(Nc1ccc(F)c(Cl)c1)C1CCN(S(=O)(=O)c2cccnc2)CC1 | 0.143% |
| N#CC1=C(N)C(C#N)(C#N)[C@H](c2ccsc2)[C@H]2COCC=C12 | 0.548% |
| COc1c(C(=O)N2CCCC2)ccc2ccccc12 | -0.901% |
| CCN1CC=C2C(C#N)=C(N)C(C#N)(C#N)[C@H](c3ccoc3)[C@H]2C1 | 13.1% (active) |
| CCN(C(=O)CSc1cccc[n+]1[O-])c1ccccc1 | 1.75% |
| CCN(CCCCOC(=O)c1ccc(OC)c(OC)c1)C(C)Cc1ccc(OC)cc1 (stereo unspecified) | 0.111% |
| COC(=O)C1=C(C(=O)OC)[C@@H]2N(C)c3ccccc3[C@@]23C[C@@H](C(=O)OC)N(C(C)=O)C3=N1 | -0.842% |
| COc1cccc(/C=N/NC(=O)C(=O)N2CCCC2)c1 | -1.54% |
| COc1cccc(CNS(=O)(=O)c2ccc3c(c2)N(C(C)=O)CCS3)c1 | 0.635% |
| COc1cc(S(=O)(=O)N(Cc2cccs2)C2CC2)ccc1-n1cnnn1 | -0.867% |
| COC(=O)c1ccc(NC(=O)CSc2nncn2-c2cccnc2)cc1 | -3.9% |
| O=C1CCc2cc(S(=O)(=O)Nc3ccc(C(F)(F)F)cc3)cc3c2N1CC3 | -0.849% |
| COc1cc(/C=C/C(=O)OCC(=O)NC2CC2)cc(OC)c1OC | 0.117% |
| COc1ccnc(Oc2ccccc2)c1-c1ncn[nH]1 | 1.4% |
| COc1ccc(NC(=O)CN(Cc2ccccc2)S(C)(=O)=O)cc1OC | -0.501% |
| Nc1nc(NC(=O)/C=C/c2ccc(F)cc2)nn1-c1ccccc1 | -1.05% |
| CCc1ccc(Nc2n[n+](-c3ccccc3)c(-c3cccc(Cl)c3Cl)s2)cc1 | 1.25% |
| O=C(Cc1cccs1)NCc1cccc(C(F)(F)F)c1 | 0.316% |
| O=C(O)CCS(=O)(=O)c1ccc(-c2ccccc2)cc1 | 0.58% |
| CC(OC(=O)c1ccc2noc(-c3ccccc3)c2c1)C(N)=O (stereo unspecified) | 1.01% |
| CCc1ccc(C(=O)N2CCN(S(=O)(=O)c3sc(C(=O)O)c(C)c3C(=O)O)CC2)cc1 | 2.51% |
